Rows were chosen to be rich in hits. Some 3.9% of all compounds tested hit in one or more screens of this group.
D1 ag – Allosteric Agonists of the Human D1 Dopamine Receptor: qHTS. HEK293 T-REx D1 cells, calcium flux, agonist mode. activation, % at 2 µM. actives 1% (n = 360,000); in the data active means activation above about 30%
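Inducible HEK293 T-REx D1 cells, force-coupled to calcium signalling, were plated at 4000 cells/well with tetracycline and held overnight at 30 C. After no-wash calcium dye loading, compound-evoked calcium rise over 180 s flagged agonists.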
Eya2 phos inh – qHTS Assay for Inhibitors of the Phosphatase Activity of Eya2 | recombinant Eya2, OMFP fluorescence dephosphorylation (OMFP is methylfluorescein phosphate) | actives 0.006% (n = 330,000) | Protein phosphatase EYA2 (Homo sapiens), O00167 | Potency, µM (top dose mostly 76.9 µM), hits mostly inhibitors
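Eya2 protein (added as 0.2 uM solution) was preincubated with compound for 10 min at ambient temperature in 50 mM HEPES pH 7.5, 50 mM NaCl, 5 uM MgCl2, 0.05% BSA, 1 mM DTT. OMFP (added at 50 uM) then reacted 10 min; fluorescence read at 485/525 nm.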
USP2a inh – qHTS Assay for Inhibitors of Ubiquitin-specific Protease USP2a Using CHOP2 as the Reporter. USP2 core, Ub-CHOP2 coupled fluorogenic reporter, 485/531. actives 0.01% (n = 330,000). Potency, µM (top dose mostly 38.3 µM), hits mostly inhibitors
Target sequence (O75604 whole entry, looked up): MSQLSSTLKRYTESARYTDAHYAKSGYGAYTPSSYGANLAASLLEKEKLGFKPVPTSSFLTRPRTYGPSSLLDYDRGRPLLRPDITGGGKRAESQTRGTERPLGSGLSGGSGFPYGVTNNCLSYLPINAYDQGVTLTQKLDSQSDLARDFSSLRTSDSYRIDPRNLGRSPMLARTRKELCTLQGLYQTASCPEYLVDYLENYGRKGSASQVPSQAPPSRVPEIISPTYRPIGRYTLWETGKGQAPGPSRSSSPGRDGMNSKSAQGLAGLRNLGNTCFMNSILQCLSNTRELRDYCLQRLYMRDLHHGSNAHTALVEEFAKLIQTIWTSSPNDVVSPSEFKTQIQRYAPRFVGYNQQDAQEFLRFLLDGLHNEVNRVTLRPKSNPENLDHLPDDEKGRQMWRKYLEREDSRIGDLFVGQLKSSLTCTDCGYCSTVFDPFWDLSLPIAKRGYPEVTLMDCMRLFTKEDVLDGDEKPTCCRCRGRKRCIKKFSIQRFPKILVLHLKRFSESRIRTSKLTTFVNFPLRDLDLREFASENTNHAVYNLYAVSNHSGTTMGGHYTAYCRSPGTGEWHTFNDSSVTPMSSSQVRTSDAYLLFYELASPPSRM
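Deubiquitinase activity read as fluorescence (485/531 nm) after Ub-CHOP2 cleavage activates the enterokinase reporter on its substrate; USP2 core 10nM, Ub-CHOP2 and substrate 25nM each, 30min compound preincubation then 60min RT; data normalized to NEM, curves fitted.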
D1 potentiator – Potentiators of Human D1 Dopamine Receptor: qHTS; D(1A) dopamine receptor (Homo sapiens), P21728; HEK293 TREx D1 cells, calcium flux, dopamine EC20 potentiation; potentiation, % at 10 µM; actives 0.036% (n = 360,000); in the data active means potentiation above about 30%
GALK inhibitor – qHTS Assay for Inhibitors of Human Galactokinase (GALK). Potency, µM (series often up to 57.5 µM), actives largely listed as inhibitors. AID 1868, 2009. P51570. Purified GALK, Kinase-Glo residual ATP luminescence. actives 0.007% (n = 270,000)
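Luminescence from leftover ATP (Ultra-Glo luciferase/luciferin) served as read-out after a 1 h room-temperature reaction of 5 nM GALK with 35 uM ATP and 100 uM galactose.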
D1 antagonist – Antagonist of Human D 1 Dopamine Receptor: qHTS; D(1A) dopamine receptor (Homo sapiens), P21728; HEK293 TREx D1 cells, calcium flux, dopamine EC80; stronger effect = lower value; activity change, negative = inhibition, % at 10 µM; actives 3.2% (n = 360,000); AID 504652, 2011; in the data active means activity change below about -30%
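Allosteric or orthosteric antagonism assessed as attenuation of the calcium response to EC80 dopamine, added 180 s after compound, in induced HEK293 Trex D1 cells loaded with no-wash calcium dye.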
Large screens that a line does not name were inactive. Unless noted, the call rests on the fitted dose curve; in most records, active means well fitted inhibition curve with a large enough effect; inconclusive means small, poorly fitted or top-dose-only effect, or effect the other way; inactive means flat fitted curve, though single readings scatter.

Cc1noc(C)c1COc1ccccc1C(=O)NCCc1ccc(S(N)(=O)=O)cc1	D1 antagonist -34
CCCCNC(=S)Nc1ccc(SC(F)F)cc1	D1 antagonist -42
Cc1ccccc1OCC(O)Cn1c(=N)n(Cc2ccccc2)c2ccccc21 (configuration not stated)	D1 ag 44.8, D1 antagonist -37.7
COc1cccc(-c2nc3c(c(SCc4ccccc4)n2)Cc2c(CO)cnc(C)c2O3)c1	none (no result: Eya2 phos inh, USP2a inh, GALK inhibitor)
CCOC(=O)C1CCN(C(=O)CN2c3ccc(CC)cc3-c3ccccc3S2(=O)=O)CC1	D1 antagonist -33 (no result: Eya2 phos inh, USP2a inh, GALK inhibitor)
O=C(c1cc(-c2ccc(Cl)cc2)on1)N(Cc1cccc(F)c1)Cc1ccco1	D1 ag 33 (no result: Eya2 phos inh, USP2a inh, GALK inhibitor)
CCOC(=O)Cc1csc(NC(=O)c2cc(C)c(C)s2)n1	D1 antagonist -35 (no result: GALK inhibitor)
CCCc1cc(-c2n[nH]c(C)c2-c2ccc(C(=O)OCC)o2)c(O)cc1O	D1 ag 65.3
Cc1cccc(C(=O)NCCc2csc(C)n2)c1	D1 antagonist -85
O=C(Oc1ccc2ccccc2c1Br)N1CCCCCC1	none
CCc1ccc(C(c2ccccc2)c2c(C)[nH]c3ccccc23)s1 (configuration not stated)	none (no result: Eya2 phos inh, USP2a inh, GALK inhibitor)
O=C(OCc1nnc(-c2ccccc2)o1)c1cc(S(=O)(=O)N2CCOCC2)c(Cl)cc1Cl	D1 antagonist -34.2
O=C(NC1CCN(Cc2ccc(Cl)c(Cl)c2)CC1)c1ccccc1	D1 antagonist -33
COc1ccc(-c2noc(N3CCC(C(=O)NCc4ccccc4Cl)CC3)n2)cc1	D1 antagonist -46.7 (no result: GALK inhibitor)
CCC(C)[C@H](N)c1nnc(SCc2ccc(Cl)c(Cl)c2)o1 (some centres not stated)	D1 ag 54 (no result: Eya2 phos inh, USP2a inh, GALK inhibitor)
CCN(CC)c1ccc2cc(-c3nc(-c4ccccc4)no3)c(=O)oc2c1	D1 ag 317, D1 antagonist -34 (no result: Eya2 phos inh, USP2a inh, GALK inhibitor)
COc1ccccc1CCNC(=O)CCc1c(C)c2cc3c(C)coc3c(C)c2oc1=O	none (no result: Eya2 phos inh, USP2a inh, GALK inhibitor)
Cc1ccc(NC(=S)N/N=C/c2ccc([N+](=O)[O-])s2)cc1	D1 ag 31 (no result: GALK inhibitor)
O=C(N/N=C/c1c[nH]c2ccc(Br)cc12)c1ccccn1	Eya2 phos inh inconclusive, D1 antagonist -47
O=c1cc(O)cc(/C=C/c2ccc(O)c(O)c2)o1	none (no result: D1 ag, USP2a inh, D1 potentiator, GALK inhibitor, D1 antagonist)
CNC(=S)N1N=C(c2ccc(C)cc2)CC1c1ccc(N(C)C)cc1 (configuration not stated)	D1 ag 36.5
COc1ccc(CCN(C)c2ccc(S(=O)(=O)N3CCCC3)cc2[N+](=O)[O-])cc1OC	none
Cc1cc(C)cc(Nc2cc(C(=O)NCc3ccccc3)c3ccccc3n2)c1	none (no result: Eya2 phos inh, USP2a inh, GALK inhibitor)
Cc1cccc(C(=O)NC(NCCc2ccccc2)C(Cl)(Cl)Cl)c1 (configuration not stated)	D1 antagonist -41.4
O=C(c1cc(-c2ccc(F)cc2)nc2ccccc12)N1CCN(C2CCS(=O)(=O)C2)CC1 (configuration not stated)	D1 antagonist -32 (no result: GALK inhibitor)
Cc1c(C(=O)Nc2cccc(C(F)(F)F)c2)sc2nc3n(c(=O)c12)CCCC3	D1 ag 36 (no result: Eya2 phos inh, USP2a inh, GALK inhibitor)
Cc1cc(C)c2c(n1)SCCN2C(=O)Nc1ccc(C(=O)Nc2ccc(C(C)C)cc2)cc1	none (no result: Eya2 phos inh, USP2a inh, GALK inhibitor)
CC1=C(C(=O)OC2CCCC2)C(c2c(F)cccc2Cl)CC(=O)N1 (configuration not stated)	none (no result: Eya2 phos inh, USP2a inh, GALK inhibitor)
Cc1ccc(-c2nnc(COC(=O)c3cc(=O)[nH]c4ccccc34)o2)cc1	D1 antagonist -85
O=C1CCCC2=C1C1O[C@](CCCCN3C(=O)c4ccccc4C3=O)(Cc3c1ccc1ccccc31)O2	none (no result: GALK inhibitor)
CCS(=O)(=O)c1ncc(Cl)c(C(=O)Nc2ccc(C)cc2)n1	none
